Data reported in PubChem BioAssay AID1347165 (National Center for Advancing Translational Sciences (NCATS), 2019).
Among all 220,000 compounds or so, about 5,700 (2.6%) were called active. Roughly 18% stayed inconclusive and do not appear here. Only a selection was taken, and actives are over-represented in it overall. Values without a mark were called inactive. Calls follow the shape of the dose curve; as a rule, active = well fitted inhibition curve with a large enough effect; inconclusive = small, poorly fitted or top-dose-only effect; inactive = no such curve, though single readings can be large or run the other way.

target: Lysine-specific demethylase 5B (Homo sapiens) (UniProt Q9UGL1); experiment: Primary screen for KDM5B Histone Demethylases FDH-coupled qHTS; conditions: FDH-coupled NADH fluorescence (FDH is formaldehyde dehydrogenase); series mostly up to 57.7 µM; activity change, negative = inhibition: at the top concentration; also: nearly all actives have a fitted effect of over 70% in size; as to activity change, negative = inhibition: 0% is about no effect
Description: Assay Submitter (PI): Qin Yan, Ph.D. (Yale University) and Xiaodong Cheng, Ph.D. (MD Anderson) This project was funded as part of the NCI NEXT Program and Chemical Biology Consortium (CBC) The histone demethylases, KDM5A and KDM5B catalyze the demethylation of lysine 4 on histone H3 (H3K4me3/2). They are overexpressed in a variety of cancers and have been implicated in cancer cell growth, metastasis, drug resistance, and tumor growth. KDM5A is amplified and overexpressed in breast and gastric cancer; and is translocated in leukemia. While KDM5B is highly expressed in human mammary tumors and breast cancer cell lines, but not in normal adult breast tissue. Moreover, knockdown of KDM5B leads to upregulation of tumor suppressor genes, including BRCA1. The goal of this project is to employ qHTS to identify selective small molecule inhibitors of KDM5A/B demethylase activity to better understand the role of KDM5 in cancer and to develop novel therapies. We employed an FDH-coupled assay previously reported by Sakurai et al. to monitor in vitro KDM5 demethylase activity. Compounds showing dose response inhibition are re-acquired, validated, and tested for non-specific interference with the formaldehyde dehydrogenase (FDH) counterscreen. True inhibitors are validated using an AlphaLisa secondary screen, which employs an H3K4(me2-1)-specific antibody to monitor demethylation of a biotin-tagged H3K4(me3) peptide substrate. Inhibitors are profiled against KDM4A and KDM6A AlphaLisa counterscreens to determine level of demethylase specificity; and against the TruHits counterscreen to eliminate non-specific inhibitory activity on the AlphaLISA detection method. Selective inhibitors identified from the primary and secondary screening are tested in cells using immunofluorescence to monitor global H3K4 tri-methylation as a measure of KDM5A/B inhibition. Early Translation Branch (ETB) National Center for Advancing Translational Sciences (NCATS), Rockville, MD National Institute of Health (NIH), Bethesda, Maryland [1] Sakurai, M et al. A miniaturized screen for inhibitors of Jumonji histone demethylases. Mol Biosyst. 2010 Feb;6(2):357-64. doi: 10.1039/b912993f. Epub 2009 Oct 8.
Materials: 1536-well Black, solid bottom, medium binding assay plate is purchased from Greiner Bio-one. The enzymes (KDM5B) and substrate (H3K4me3/2) are provided by the principal investigators. The buffer for this assay is composed of 50mM HEPES at pH 7.5 with 0.01% Tween-20. FDH coupled Demethylase qHTS protocol: Three microliter enzyme mix (buffer + 200nM KDM5BDeltaAP final concentration) is dispensed into the assay plate using the BioRAPTR Flying Reagent Dispenser (FRD; […]). Compound (at various final concentration) and control solution is pin transferred to the assay plate using the Kalypsys 1536-pin tool apparatus. The assay plate is incubated for 10 min at room temperature followed by addition of 1uL substrate mix (buffer + 100uM ascorbic acid, 50uM ferrous ammonium sulfate, 12.5uM H3K4Me3, 25uM a-ketoglutarate, 0.25 mM NAD+, 0.25 U/mL formaldehyde dehydrogenase using the FRD yielding a total reaction volume of 4 uL. Initial fluorescence (Read1) is detected using the PerkinElmer ViewLux plate reader equipped with 340 nm excitation and 450 nm emission filters. The final fluorescence (Read2) signal is obtained after 30 min of room temperature incubation. Delta RFU is calculated (Read2 - Read1) and is used to generated dose response curves.
Potency is read from the fitted curve at half-maximal effect.

Lysine-specific demethylase 5B (Homo sapiens), sequence (Q9UGL1 whole entry, looked up): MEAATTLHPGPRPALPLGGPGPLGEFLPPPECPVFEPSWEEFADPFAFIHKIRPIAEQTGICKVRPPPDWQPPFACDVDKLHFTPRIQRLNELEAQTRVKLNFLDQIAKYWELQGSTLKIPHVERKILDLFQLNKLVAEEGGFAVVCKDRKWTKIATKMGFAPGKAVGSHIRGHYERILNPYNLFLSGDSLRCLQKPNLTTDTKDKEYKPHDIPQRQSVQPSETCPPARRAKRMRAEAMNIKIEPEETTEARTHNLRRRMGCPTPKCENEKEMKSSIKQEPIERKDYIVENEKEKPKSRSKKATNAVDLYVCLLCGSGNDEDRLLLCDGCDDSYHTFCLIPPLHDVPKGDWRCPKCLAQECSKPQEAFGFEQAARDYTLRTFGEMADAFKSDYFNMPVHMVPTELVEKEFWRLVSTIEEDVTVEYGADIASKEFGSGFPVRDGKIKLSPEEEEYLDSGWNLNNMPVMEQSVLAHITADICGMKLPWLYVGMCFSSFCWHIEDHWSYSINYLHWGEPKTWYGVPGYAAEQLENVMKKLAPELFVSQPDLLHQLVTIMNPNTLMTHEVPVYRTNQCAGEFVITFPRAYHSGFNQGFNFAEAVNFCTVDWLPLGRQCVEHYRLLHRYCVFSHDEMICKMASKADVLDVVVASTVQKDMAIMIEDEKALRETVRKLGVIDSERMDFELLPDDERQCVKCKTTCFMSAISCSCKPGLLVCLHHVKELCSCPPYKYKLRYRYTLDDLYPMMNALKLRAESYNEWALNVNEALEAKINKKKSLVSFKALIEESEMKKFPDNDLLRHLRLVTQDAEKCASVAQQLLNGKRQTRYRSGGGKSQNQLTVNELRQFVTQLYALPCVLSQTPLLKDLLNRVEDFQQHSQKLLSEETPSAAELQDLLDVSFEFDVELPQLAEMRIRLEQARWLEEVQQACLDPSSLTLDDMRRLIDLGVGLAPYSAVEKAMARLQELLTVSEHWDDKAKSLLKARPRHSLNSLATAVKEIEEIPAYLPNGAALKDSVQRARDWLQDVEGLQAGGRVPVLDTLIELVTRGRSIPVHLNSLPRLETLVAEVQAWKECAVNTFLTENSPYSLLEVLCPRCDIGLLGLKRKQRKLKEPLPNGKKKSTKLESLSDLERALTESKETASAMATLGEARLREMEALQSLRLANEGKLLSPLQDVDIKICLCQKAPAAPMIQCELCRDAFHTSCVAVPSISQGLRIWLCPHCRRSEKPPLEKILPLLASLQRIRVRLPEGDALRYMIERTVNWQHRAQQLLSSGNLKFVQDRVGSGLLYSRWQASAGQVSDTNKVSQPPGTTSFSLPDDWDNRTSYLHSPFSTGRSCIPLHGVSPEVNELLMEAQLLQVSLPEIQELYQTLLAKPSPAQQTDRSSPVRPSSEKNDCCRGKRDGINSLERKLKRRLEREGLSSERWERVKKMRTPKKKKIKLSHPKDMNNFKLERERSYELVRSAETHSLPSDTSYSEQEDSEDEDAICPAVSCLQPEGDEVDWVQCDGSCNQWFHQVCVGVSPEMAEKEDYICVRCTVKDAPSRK

| Compound | activity change, negative = inhibition | Potency |
| --- | --- | --- |
| Cc1ccc(CN2CCC3(CCNCC3)C2)c(O)c1 | -11.6% | – |
| Cc1nc(-c2ccccc2)cc([C@H]2CN3CC[C@H]2C[C@@H]3CNC2CCOCC2)n1 | -26.8% [at 86.2 µM] | – |
| CC1(C)NN1CCCCN1NC1(C)C (stereo not given) | -5.45% | – |
| C=C[C@H]1CN2CC[C@H]1C[C@@H]2CNCc1ccc(C(F)(F)F)cc1 | 9.24% [at 86.2 µM] | – |
| COc1ccccc1-c1cc([C@H]2CN3CC[C@H]2C[C@@H]3CNC(=O)c2ccco2)nc(C)n1 | – | 31.6 µM (active) |
| O=C(c1ccncc1)N1C[C@@H]2C[C@H](C1)c1ccc(C3CCCCC3)c(=O)n1C2 | -13.2% [at 86.2 µM] | – |
| CN(C)C(=O)Oc1ccc2c(=O)c(-c3ccc(Br)cc3)c(C(F)(F)F)oc2c1 | 2.76% | – |
| COc1ccc(-c2cc([C@H]3CN4CC[C@H]3C[C@@H]4CNC(=O)C3CCCCC3)n(C)n2)cc1 | -16.3% | – |
| c1ccc(CCN2CCC3(CC2)OCCO3)cc1 | 2.44% | – |
| Cc1ccc(C(=O)N2[C@H]3CC[C@@H]2c2cnc(-c4ccccc4)nc2C3)c(C)c1 | 15.1% | – |
| COc1ccc(-c2cc([C@H]3CN4CC[C@H]3C[C@@H]4CNC(=O)C3CC3)n(C)n2)cc1OC | -11.5% [at 86.2 µM] | – |
| Cc1nc(-c2ccc(N(C)C)cc2)cc([C@H]2CN3CC[C@H]2C[C@@H]3CNC(=O)C2CCC2)n1 | – | 39.8 µM (active) |
| CCCS(=O)(=O)NC[C@H]1C[C@@H]2CCN1C[C@@H]2c1cc(-c2ccccc2)nc(C)n1 | 3.11% [at 86.2 µM] | – |
| Cc1ccccc1-c1ccc2n(c1=O)C[C@H]1C[C@@H]2CN(C(=O)CSCC(=O)O)C1 | – | 39.8 µM (active) |
| Cn1nc(-c2cccs2)cc1[C@H]1CN2CC[C@H]1C[C@@H]2CNC(=O)Nc1ccccc1 | -16.6% [at 86.2 µM] | – |
| COC1CN(c2ccc(C)cc2)C12CCNCC2 (stereo not given) | 135% | – |
| O=C(Nc1ccc2n(c1=O)C[C@H]1C[C@@H]2CN(C(=O)c2ccccn2)C1)c1ccc(F)cc1 | -9.18% [at 86.2 µM] | – |
| O=C(NC1CCCCC1)N1C[C@@H]2C[C@H](C1)c1c(-c3ccccc3F)ccc(=O)n1C2 | -3.18% [at 86.2 µM] | – |

| Compound | activity change, negative = inhibition | Potency |
| --- | --- | --- |
| CC(C)(C)NC(=O)NC(=O)CCl | 21.6% | – |
| CCCS(=O)(=O)N1C[C@@H]2C[C@H](C1)c1ccc(-c3ccccc3C)c(=O)n1C2 | – | 39.8 µM (active) |
| O=C(Nc1ccc(Cl)cc1)N1C[C@@H]2C[C@H](C1)c1c(-c3ccccc3F)ccc(=O)n1C2 | -24.4% | – |
| Cc1ccc(C(=O)NC[C@H]2C[C@@H]3CCN2C[C@@H]3c2cc(-c3ccco3)nc(C)n2)cc1 | – | 39.8 µM (active) |
| Cc1nc(-c2ccc(C(F)(F)F)cc2)cc([C@H]2CN3CC[C@H]2C[C@@H]3CNC(=O)c2ccco2)n1 | -25.8% | – |
| Cc1nc(C)c(C(=O)N2[C@H]3CC[C@@H]2c2cnc(-c4ccccc4)nc2C3)s1 | -13.3% | – |
| COc1ccc(/C=C\[N+](=O)[O-])c(OC)c1 | -8.21% | – |
| O=C(Nc1ccccc1)N1C[C@@H]2C[C@H](C1)c1c(-c3ccc(Cl)cc3)ccc(=O)n1C2 | -29.4% [at 86.2 µM] | – |
| COc1cc2c(cc1Oc1cccc(N(C)C)c1)NC(=O)C21CCN(Cc2ccccn2)CC1 | 2.87% | – |
| CCOC(=O)c1c(C)n(Cc2ccccc2Cl)c2ccc(O)cc12 | -12% | – |
| COc1ccc(-c2cc([C@H]3CN4CC[C@H]3C[C@@H]4COC(=O)NC(C)C)nc(C)n2)cc1 | – | 28.2 µM (active) |
| CC(=O)Nc1ccc(-c2ccc3n(c2=O)C[C@H]2C[C@@H]3CN(C3CCN(C)CC3)C2)cc1 | – | 39.8 µM (active) |
| COc1ccccc1-c1cc([C@H]2CN3CC[C@H]2C[C@@H]3CNC(=O)c2ccco2)n(C)n1 | -4.06% [at 86.2 µM] | – |
| COc1ccccc1-c1cc([C@H]2CN3CC[C@H]2C[C@@H]3CNC(C)=O)n(C)n1 | 28.8% [at 86.2 µM] | – |
| Cc1ccc(NC(=O)N(Cc2ccc3c(c2)OCO3)C2CCN(Cc3ccccc3)CC2)cc1F | -10.8% | – |
| COc1ccc(C(=O)NC[C@H]2C[C@@H]3CCN2C[C@@H]3c2cc(-c3ccccc3)nn2C)cc1 | -13% [at 86.2 µM] | – |
| O=C(COc1ccccc1)N1C[C@@H]2C[C@H](C1)c1c(-c3ccccc3F)ccc(=O)n1C2 | -16.7% [at 86.2 µM] | – |
